The values below come from PubChem BioAssay (NCATS).

Molecules are shown by their SMILES. Results filed as inconclusive are left out. Active and inactive are the calls of the source. Unless noted, the call rests on the fitted dose curve; in most records, active means well fitted curve in the direction sought with a large enough effect; inconclusive means small, poorly fitted or top-dose-only effect, or another doubt; inactive means no such curve, though single readings can be large; an effect the other way counts as inactive or inconclusive.

Assay [1] can be described thus: Cell Viability - H-4-II-E (AID 543).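 Further: cells exposed to compound for 40 hours; on the % scale 0 is the no-effect control and ±100 the full control effect; nearly all actives have a fitted effect of over 35% in size.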 In short, it runs like this: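 Rat hepatoma H-4-II-E cells, 1500 per well, treated 40 h at 37 °C in complete medium. Cellular ATP read by CellTiter-Glo luminescence; AC50 from Hill fits of concentration-response.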
The nature of assay [2]: Cell Viability - SH-SY5Y (AID 544).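 Further: cells exposed to compound for 40 hours; nearly all actives have a fitted effect of over 55% in size.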 The following applies: SH-SY5Y neuroblastoma cell viability; viability change, negative = cytotoxic: at 92.2 µM (top of the series). In short, it runs like this:
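SH-SY5Y human neuroblastoma cells (1500/well) incubated 5 h, then compound-treated 40 h at 37 °C in complete medium. Viability read as intracellular ATP by CellTiter-Glo luminescence after 20 min; AC50 from Hill-equation fits of qHTS concentration-response.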

A short description of assay [3]: Cellular Toxicity (caspase-3) Jurkat (AID 655).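 Further: cells exposed to compound for 16 h at 37 °C before reading.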 The following applies: Jurkat caspase-3 activation, luminescence; caspase-3 activation: at 92.2 µM (top of the series), DMSO = 0%, tamoxifen = 100%. In short, it runs like this: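 Luminescent caspase-3/7 readout (aminoluciferin substrate cleavage) in human T-cell leukemia Jurkat cells after 16 hr compound exposure. Concentration-response normalized to DMSO and 100 uM tamoxifen; AC50 by standard Hill equation.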

Assay [4] is described as follows: Cell Viability - LYMP2-001 (AID 921).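 Further: 0% = DMSO only and full inhibition = tetraoctylammonium bromide control wells; nearly all actives have a fitted effect of over 70% in size.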 The method in brief: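 CellTiter-Glo luminescence (intracellular ATP) after 24 hr compound exposure at 37 C, 2500 lymphoblastoid cells/well in complete medium. AC50 fitted with standard Hill equation; tetraoctylammonium bromide positive control.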
Assay [5] in a line: MultiTox-Fluor Cytotoxicity Assay - LYMP1-003 - Live Cells (AID 962).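 Further: 0% = DMSO only and full loss = 92 µM tetraoctylammonium bromide; cytotoxic hits lower the live-cell protease signal.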 In short, it runs like this: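 LYMP1-003 lymphoblastoid cells, 2500/well in complete medium, treated 16 h at 37 C; live-cell protease cleavage of GF-AFC read by fluorescence (Ex/Em 405/510) after 60 min reagent; AC50 from Hill fits of concentration-response.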
Assay [6] is described as follows: Cell Viability - LYMP2-004 (AID 966).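 Further: plate controls were DMSO only for no effect and tetraoctylammonium bromide control for full effect; nearly all actives have a fitted effect of over 65% in size.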 In short, it runs like this: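 Lymphoblastoid LYMP2-004 cells, 2500 per well, were preincubated for 5 hr and then treated with compound for 24 h at 37 C in complete medium. Viability was read as cellular ATP by CellTiter-Glo luminescence, and AC50 values were taken from Hill fits to concentration-response data.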
The nature of assay [7]: Cell Viability - LYMP2-015 (AID 971).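 Further: 0% = DMSO only and full effect = 92 µM tetraoctylammonium bromide; nearly all actives have a fitted effect of over 55% in size.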 In short, it runs like this:
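LYMP2-015 human lymphoblastoid cells (2500/well) in complete medium, compound-treated 24 h at 37 C; viability read as cellular ATP by CellTiter-Glo luminescence after 30 min at room temperature. AC50 from Hill-equation fits of qHTS concentration-response data.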

A short description of assay [8]: Cell Viability - LYMP2-019 (AID 973).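 Further: 0% = DMSO alone and full effect = 92 µM tetraoctylammonium bromide; nearly all actives have a fitted effect of over 55% in size.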 The method in brief:
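Human lymphoblastoid LYMP2-019 cells (2500/well) preincubated 5 h at 37 C, then treated 24 h at 37 C in complete medium. Viability by CellTiter-Glo ATP luminescence after 30 min at room temperature; AC50 from Hill fits.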

Assay [9] in a line: Cell Viability - LYMP2-021 (AID 974).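 Further: compound exposure lasts 24 hours at 37 °C; on the % scale 0 is the no-effect control and ±100 the full control effect; nearly all actives have a fitted effect of over 55% in size.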 The method in brief:
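Human lymphoblastoid LYMP2-021 cells, 2500/well in complete medium, treated 24 hours at 37 C. Intracellular ATP by CellTiter-Glo luminescence (30 min, RT); AC50 from Hill fits of concentration-response.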

A short description of assay [10]: Cell Viability - LYMP2-025 (AID 976).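 Further: plate controls were DMSO only for no effect and tetraoctylammonium bromide control for full effect.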 In short, it runs like this: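 Human lymphoblastoid LYMP2-025 cells, 2500/well, exposed 24 h at 37 C in complete medium in 1536-well qHTS. Viability as cellular ATP by CellTiter-Glo luminescence; AC50 from Hill fits of concentration-response data.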
Assay [11] in a line: Cell Viability - LYMP2-006 (AID 978). Further: on the % scale 0 is the no-effect control and ±100 the full control effect; nearly all actives have a fitted effect of over 60% in size. The method in brief:
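qHTS, 1536-well; 2500 cells/well, 5 hr 37 C; cpd 24 hr 37 C; CellTiter-Glo 30 min RT; luminescence. Tetraoctylammonium bromide pos. ctrl. AC50 via Hill eqn.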

A short description of assay [12]: Cell Viability - LYMP2-007 (AID 979).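 Further: cells exposed to compound for 24 h before reading; 0% = DMSO only and the negative end = 92 µM tetraoctylammonium bromide; nearly all actives have a fitted effect of over 60% in size.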 The method in brief:
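Human lymphoblastoid LYMP2-007 cells (2500/well) preincubated 5 h at 37 C, then treated 24 h at 37 C in complete medium. Viability by CellTiter-Glo ATP luminescence after 30 min at room temperature; AC50 from Hill fits.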

A short description of assay [13]: Cell Viability - LYMP2-014 (AID 983).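 Further: plate controls were DMSO only for no effect and 92 µM tetraoctylammonium bromide for full effect; nearly all actives have a fitted effect of over 50% in size.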 The method in brief: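 LYMP2-014 human lymphoblastoid cells, 2500/well, treated 24 h at 37 C in complete medium; viability by CellTiter-Glo ATP luminescence after 30 min at room temperature. AC50 from Hill fits of qHTS concentration-response; tetraoctylammonium bromide positive control.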
A short description of assay [14]: Cell Viability - LYMP2-018 (AID 985).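 Further: plate controls were DMSO only for no effect and tetraoctylammonium bromide at 92 µM for full effect; nearly all actives have a fitted effect of over 50% in size.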 In short, it runs like this: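 Human lymphoblastoid LYMP2-018 cells, 2500/well, settled 5 hr at 37 C then exposed to compound 24 hr at 37 C; intracellular ATP measured by CellTiter-Glo luminescence. AC50 from Hill-equation concentration-response fits.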
Assay [15] is described as follows: Cell Viability - LYMP2-020 (AID 986). The method in brief: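 Human lymphoblastoid LYMP2-020 cells (2500/well) preincubated 5 h at 37 C, then treated 24 h at 37 C. Viability measured as intracellular ATP by CellTiter-Glo luminescence after 30 min at room temperature; AC50 from Hill fits.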
Assay [16] in a line: Cell Viability - LYMP2-022 (AID 987). The method in brief: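 LYMP2-022 lymphoblastoid cells (2500/well, complete medium) were treated with compounds for 24 hours at 37 C; intracellular ATP was then read by CellTiter-Glo luminescence after 30 min at room temperature. AC50 values were derived from Hill-equation fits.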
The nature of assay [17]: Cell Viability - LYMP2-026 (AID 989). Further: on the % scale 0 is the no-effect control and ±100 the full control effect; nearly all actives have a fitted effect of over 50% in size. The method in brief: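 Human lymphoblastoid LYMP2-026 cells, 2500/well, exposed to compound 24 h at 37 C in complete medium. Viability as intracellular ATP by CellTiter-Glo luminescence; AC50 from Hill fits of qHTS concentration-response.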
Assay [18] is described as follows: Cell Viability - LYMP1-002 - Assay at 40 hr (AID 994).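 Further: 0% = DMSO only and full inhibition = 92 µM tetraoctylammonium bromide; nearly all actives have a fitted effect of over 60% in size.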 The method in brief: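 LYMP1-002 human lymphoblastoid cells (2500/well, complete medium) were treated with compounds for 40 hr at 37 C. Intracellular ATP was measured by CellTiter-Glo luminescence, and AC50 values came from Hill-equation fits of concentration-response data; tetraoctylammonium bromide was the positive control.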

A short description of assay [19]: qHTS assay for small molecule agonists of retinoid X receptor alpha signaling (AID 588544). Conditions: HEK293T RXRa-UAS-bla, beta-lactamase reporter, 18 h; 530 nm emission.
Assay [20] is described as follows: qHTS assay for small molecule antagonists of the retinoid-related orphan receptor gamma (ROR-gamma) signaling pathway - cell viability counter screen (AID 720652; active means well fitted curve in the direction sought with a large enough effect in the repeat runs; an effect the other way counts as inactive or inconclusive;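 further: CHO reporter cells with doxycycline-induced ROR-gamma expression; compound exposure lasted 16 hr before ATP read; on the % scale 0 is the no-effect control and ±100 the full control effect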). In short, it runs like this: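 CHO cells carrying TET-inducible ROR and RORE-luciferase reporter, plated 5 hr, then dosed with compound plus doxycycline. After 16 hr at 37 C, viability read as intracellular ATP by CellTiter-Glo luminescence.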

Consider `Clc1cc(Cl)c(Cl)c(Cl)c1`, for which the Potency result in [1], in assay [2], in assay [4], in [6], in [7] and in assay [8] was “inactive” in each case. For the same compound, the Potency result in assay [9], in assay [10], in assay [11], in [12], in assay [13] and in [14] was “inactive” throughout. The Potency result in [15], in [16], in assay [17], in assay [18] and in [20] was “inactive” throughout. Moreover, in assay [3], the caspase-3 activation is 0.108% (inactive). The compound was called inactive in [5]. Moreover, the max response in assay [19] was found to be 0.707%.
For the compound `c1ccc(C2CO2)cc1` (stereo not drawn), the Potency result in assay [1], in assay [2], in assay [4], in [7], in [8] and in assay [9] was “inactive” throughout. For the same compound, the Potency result in assay [10], in assay [11], in assay [12], in [13], in [14] and in [15] was “inactive” each time. Moreover, the Potency result in [16], in [17], in assay [18] and in assay [20] was “inactive” throughout. For the same compound, the caspase-3 activation in assay [3] is 1.66% (inactive). Besides, in assay [5], the outcome was inactive. Also, the max response in [19] was -3.27%.
Take `Nc1ccc(-c2ccccc2)cc1`: the Potency result in [1], in assay [2], in [4], in assay [6], in assay [7] and in assay [8] was “inactive” in each case. Besides, the Potency result in assay [9], in assay [10], in assay [11], in [12], in assay [13] and in assay [14] was “inactive” in each case. Moreover, the Potency result in assay [15], in [16], in assay [17], in assay [18] and in assay [20] was “inactive” each time. Also, the caspase-3 activation in [3] is 2.52% (inactive). In [5], the result was inactive. Moreover, the max response in [19] is 9.85%.
As to `O=C(O)c1cccc(Cl)c1`, the Potency result in assay [1], in [2], in assay [4], in assay [6], in assay [7] and in [8] was “inactive” in each case. Moreover, the Potency result in assay [9], in assay [10], in assay [11], in assay [12], in assay [13] and in assay [14] was “inactive” in each case. In addition, the Potency entry in [15], in assay [16], in assay [17], in assay [18] and in assay [20] was “inactive” throughout. The caspase-3 activation in assay [3] was -2.79% (inactive). Also, the call in assay [5] was inactive. The max response in [19] was -9.83%.
With `Nc1ccc(Cl)c(Cl)c1`, the Potency result in assay [1], in [2], in [4], in assay [6], in assay [7] and in [8] was “inactive” in each case. Besides, the Potency entry in assay [9], in assay [10], in [11], in [12], in assay [13] and in assay [14] was “inactive” throughout. Also, the Potency entry in [15], in assay [16], in [17] and in assay [18] was “inactive” each time. Also, the caspase-3 activation in assay [3] was 0.952% (inactive). The result in [5] was inactive. In [19], the max response stood at 3.91%.
`C=CC(=O)OCC(C)C`: the Potency entry in [1], in assay [2], in [4], in assay [6], in assay [7] and in assay [8] was “inactive” throughout. Also, the Potency entry in assay [9], in assay [10], in assay [11], in assay [12], in assay [13] and in [14] was “inactive” throughout. The Potency entry in [15], in assay [16], in assay [17], in assay [18] and in assay [20] was “inactive” each time. Moreover, the caspase-3 activation in assay [3] was 0.654% (inactive). Moreover, in [5], the compound was called inactive. Also, the max response in [19] was -3.12%.
Turning to `Oc1c(Cl)cccc1Cl`, the Potency result in [1], in assay [2], in [4], in assay [6], in assay [7] and in assay [8] was “inactive” each time. The Potency entry in [9], in assay [10], in assay [11], in [12], in [13] and in assay [14] was “inactive” in each case. In addition, the Potency entry in [15], in assay [16], in assay [17], in assay [18] and in [20] was “inactive” each time. Further, in [3], the caspase-3 activation is 2.96% (inactive). For the same compound, the result in assay [5] was inactive. Further, in [19], the max response was determined as 9.22%.
Regarding `CCC/C=N/O`, the Potency result in [1], in [2], in [4], in [6], in [7] and in assay [8] was “inactive” in each case. Further, the Potency entry in [9], in assay [10], in assay [11], in [12], in [13] and in [14] was “inactive” throughout. Further, the Potency result in [15], in [16], in [17], in assay [18] and in assay [20] was “inactive” throughout. For the same compound, in assay [3], the caspase-3 activation is -1.14% (inactive). For the same compound, the outcome in assay [5] was inactive. In addition, in assay [19], the max response was -21.6%.
